# ALOX15 inhib: inhibitors of human 15-lipoxygenase (ALOX15) | hit rate 1.4% among 74,000 | Potency, µM (top dose mostly 57.1 µM), for inactives: top-dose activity change, negative = inhibition, most hits filed as inhibitors | purified 15hLO-1, xylenol orange hydroperoxide absorbance | P16050; note: potency is the fitted concentration of half-maximal effect; % is set by controls: 0 for no effect and ±100 for the full control effect; nearly all actives have a fitted effect of over 55% in size
#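 Compounds were preincubated 15 min at room temperature with 40 nM purified human enzyme (25 mM Hepes pH 7.5, 0.01% Triton X-100); 50 uM arachidonic acid reacted 6 min. Fe-xylenol orange detection, 30 min, absorbance ratio 573/405 nm.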
# ERK AVP block: blocks ERK signaling stimulated by vasopressin | HEK293-V1b, vasopressin-stimulated pERK AlphaScreen | Potency, µM (titrated, usually from 57.5 µM), for inactives: at the highest dose activity, negative = inhibition, actives largely listed as inhibitors | hit rate 0.99% among 72,000; note: potency is the fitted concentration of half-maximal effect; % is set by controls: 0 for no effect and ±100 for the full control effect; nearly all actives have a fitted effect of over 55% in size
#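 HEK293 cells stably expressing V1b receptor, seeded overnight in 1% FBS, were treated with compounds for 30 min at 37C, then stimulated 5 min with 25 nM vasopressin; phospho-ERK read by AlphaScreen SureFire after lysis.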
# BRCT inh green: inhibitors of human BRCA1 BRCT-phosphoprotein interaction (green fluorophore). AID 875. Potency, µM (highest dose often 76.9 µM), for inactives: at the highest dose activity change, negative = inhibition, actives largely listed as inhibitors. BRCA1 BRCT-phosphopeptide binding, green fluorescence polarization. P38398. hit rate 0.05% among 75,000;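 note: potency is the fitted concentration of half-maximal effect; plate controls were peptide without protein for full effect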
# Target sequence (P38398 whole entry, looked up): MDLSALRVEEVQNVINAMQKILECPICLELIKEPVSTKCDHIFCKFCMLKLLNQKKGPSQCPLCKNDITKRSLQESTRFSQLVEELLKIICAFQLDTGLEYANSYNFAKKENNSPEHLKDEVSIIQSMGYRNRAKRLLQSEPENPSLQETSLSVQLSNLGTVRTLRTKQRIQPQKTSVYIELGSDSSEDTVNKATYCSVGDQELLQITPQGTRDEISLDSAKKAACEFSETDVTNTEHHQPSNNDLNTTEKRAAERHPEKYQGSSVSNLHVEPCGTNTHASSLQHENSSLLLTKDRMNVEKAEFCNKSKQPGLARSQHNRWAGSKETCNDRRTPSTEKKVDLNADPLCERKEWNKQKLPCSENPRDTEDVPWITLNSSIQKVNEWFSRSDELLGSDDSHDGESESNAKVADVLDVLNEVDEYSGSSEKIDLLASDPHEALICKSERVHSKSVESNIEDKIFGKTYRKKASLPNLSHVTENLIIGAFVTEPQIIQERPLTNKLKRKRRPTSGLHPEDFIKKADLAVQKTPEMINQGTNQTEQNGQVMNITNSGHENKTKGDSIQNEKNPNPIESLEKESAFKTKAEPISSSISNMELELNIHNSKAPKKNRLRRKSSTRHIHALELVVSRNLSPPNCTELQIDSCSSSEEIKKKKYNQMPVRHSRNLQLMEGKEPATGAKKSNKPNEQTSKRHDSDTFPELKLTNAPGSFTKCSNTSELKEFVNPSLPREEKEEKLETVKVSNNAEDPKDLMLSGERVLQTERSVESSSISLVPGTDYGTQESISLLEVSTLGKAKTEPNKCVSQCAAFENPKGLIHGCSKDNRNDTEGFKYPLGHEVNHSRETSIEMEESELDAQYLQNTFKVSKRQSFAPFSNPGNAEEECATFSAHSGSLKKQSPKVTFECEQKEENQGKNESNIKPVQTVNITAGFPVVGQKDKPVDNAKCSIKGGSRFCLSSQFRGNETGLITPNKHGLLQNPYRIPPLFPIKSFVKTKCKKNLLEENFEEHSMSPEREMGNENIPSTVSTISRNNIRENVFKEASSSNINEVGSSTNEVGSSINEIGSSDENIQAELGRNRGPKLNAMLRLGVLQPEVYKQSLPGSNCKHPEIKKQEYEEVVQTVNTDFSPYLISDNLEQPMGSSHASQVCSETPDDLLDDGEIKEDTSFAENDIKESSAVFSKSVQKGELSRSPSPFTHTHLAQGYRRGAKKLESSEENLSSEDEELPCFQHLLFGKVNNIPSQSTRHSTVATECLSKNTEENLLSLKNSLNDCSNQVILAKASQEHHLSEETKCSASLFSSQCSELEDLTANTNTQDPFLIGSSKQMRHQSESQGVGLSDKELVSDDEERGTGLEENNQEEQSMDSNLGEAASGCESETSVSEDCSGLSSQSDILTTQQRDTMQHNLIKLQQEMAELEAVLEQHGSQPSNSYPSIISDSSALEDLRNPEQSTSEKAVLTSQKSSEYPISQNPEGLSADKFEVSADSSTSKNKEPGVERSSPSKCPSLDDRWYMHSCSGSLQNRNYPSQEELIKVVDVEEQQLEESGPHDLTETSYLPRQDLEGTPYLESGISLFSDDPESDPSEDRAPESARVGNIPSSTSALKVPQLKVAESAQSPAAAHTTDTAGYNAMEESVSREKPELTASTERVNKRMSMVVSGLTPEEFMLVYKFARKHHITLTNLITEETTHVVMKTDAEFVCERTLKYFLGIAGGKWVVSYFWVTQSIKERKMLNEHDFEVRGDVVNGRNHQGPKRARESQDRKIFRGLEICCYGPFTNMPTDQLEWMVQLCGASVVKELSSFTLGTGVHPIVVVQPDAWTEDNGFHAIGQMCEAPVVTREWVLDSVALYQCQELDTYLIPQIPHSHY
#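 Compounds were incubated for 12 min at room temperature with a complex of 100 nM fluorescein-tagged pBACH1 decapeptide and 250 nM His-tagged BRCT protein. Buffer was phosphate pH 7.3 with EDTA, DTT and Tween 20. Disruption of binding lowers the polarization signal.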
# BRCT PPI red: inhibitors of human BRCA1 BRCT-phosphoprotein interaction (red fluorophore); BRCT-phosphopeptide binding, red fluorescence polarization; Potency, µM (highest dose often 76.9 µM), without a hit: at the top dose activity change, negative = inhibition, usual class: inhibitors; AID 892; hit rate 0.03% among 75,000; note: % is set by controls: 0 for no effect and ±100 for the full control effect
#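 Rhodamine-labelled pBACH1 10-mer (100 nM) bound to BRCT domain (100 nM) at pH 7.3; compounds incubated 12 min room temperature, polarization read. Free peptide defines full inhibition; unlabelled decapeptide titrated as control.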
# Pol III holo inh: inhibitors of bacterial DNA polymerase III holoenzyme. reconstituted DNA polymerase III holoenzyme replication, biochemical. AID 603. Potency, µM (highest dose often 57.1 µM), for inactives: at the highest dose activity change, negative = inhibition. hit rate 0.25% among 71,000; note: potency is the fitted concentration of half-maximal effect; % is set by controls: 0 for no effect and ±100 for the full control effect
#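 Reconstituted *E. coli* holoenzyme (0.35 nM Pol III, 1 nM beta, 154 nM SSB, 2 nM primase) was preincubated with compound for 15 min at RT. Synthesis on 1.4 nM ssM13Gori ran 35 min, then was stopped with PicoGreen/EDTA and read as dsDNA fluorescence.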
# YjeE inh: inhibitors of E. coli YjeE (TsaE) | P0AF67 | AID 605 | purified YjeE enzyme, qHTS inhibition assay | Potency, µM | hit rate 0.05% among 71,000
#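 Purified YjeE (10 uM) with BODIPY Texas Red-labeled ADP probe (2 uM); compounds pin-transferred, 15 min at room temperature. Binding inhibition read as decreased fluorescence polarization; ADP titration as control.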
# The depositor's hits bear a star; i = inactive; ? = inconclusive; / = not tested or not shown; [ ] = dose if it differs, or a comment. Shown are actives, neighbours in structure and some others; about 2.4% of the full set was active somewhere. Calls come from the whole dose curve; as a rule, active = well fitted curve in the direction sought with a large enough effect; inconclusive = small, poorly fitted or top-dose-only effect, or another doubt; inactive = no such curve, though single readings can be large; an effect the other way counts as inactive or inconclusive.
SMILES,ALOX15 inhib,ERK AVP block,BRCT inh green,BRCT PPI red,Pol III holo inh,YjeE inh
CCCn1nc(-c2nnc(-c3ccc(C)c(C)c3)o2)c2ccccc2c1=O,-6%,-2%,-2%,1%,-4%,i
CCC1=C(C[C@H]2NCCc3ccccc32)C[C@@H]2c3cc(OC)c(OC)cc3CCN2C1,-17%[11.4 µM],1%[11.5 µM],-3%[15.4 µM],-6%[15.4 µM],-3%[11.4 µM],i
COc1ccc(S(=O)(=O)NC2CCCCC2)c(C)c1C,-11%,3%,1%,0%,2%,i
O=c1c2ccccc2oc2cc(O)c([C@@H]3COC[C@@H](CO)[C@@H](O)[C@@H](O)[C@H]3O)c(O)c12,/,/,/,/,-27%,i
CN(C)c1ccc(-c2cncnc2NCc2cccs2)cc1,11%,?,-1%,1%,0%,i
O=C(Nc1ccc(SC(F)F)cc1)c1ccc2nccnc2c1,-16%,25µM*,-2%,1%,-11%,i
N#Cc1c(N)oc(-c2ccccc2)c1-c1ccccc1,?,-18%,-2%,0%,-4%,i
CCCCc1nc2n[nH]c(N)c2c2c1CCC2,13%,16µM*,2%,-1%,-5%,i
O=C(c1ccco1)N1CCC2(CC1)CN(C(c1ccccc1)c1ccccc1)C2,-13%,-22%,-2%,1%,-1%,i
Oc1ccccc1-c1cc(-c2ccc3c(c2)OCCO3)n[nH]1,13µM*,-7%,1%,-1%,1%,i
CC(C)NCC(O)Cn1c2c(c3ccccc31)CCc1c-2cnn1-c1ccccc1 (centres undefined),13µM*,?,-3%,-4%,-8%,i
COc1ccc(-c2nc3cnc(N(C)C)nc3n(C)c2=O)cc1,-3%,36%,2%,0%,-1%,i
O=C(Cc1nc2ccccc2s1)c1ccc(O)cc1O,16µM*,25%,4%,-3%,-6%,i
Cn1c(C(=O)N2CCCC(C(=O)NCCCSC3CCCCC3)C2)cc2sccc21 (centres undefined),?,16µM*,0%,-1%,5%,i
Cc1cccc(Cn2c(=O)n(Cc3ccco3)c(=O)c3ccccc32)c1,-15%,-2%,0%,0%,3%,i
O=C(O)C(=Cc1ccc(-c2ccccc2)cc1)C(=O)O,-8%[11.4 µM],7%[11.5 µM],0%[15.4 µM],-1%[15.4 µM],-8%[11.4 µM],i
O=C(c1cnccn1)N1CCc2ccccc21,16µM*,-29%,-1%,-1%,?,i
CO[C@@H]1COC(=O)C/C=C\[C@@H](C)COC(=O)[C@H](COCc2ccccc2)NC(=O)C/C=C\[C@H]1C,4%[11.4 µM],8%[11.5 µM],-1%[15.4 µM],-3%[15.4 µM],/,/
O=C(CSc1ccc(Cl)cc1)c1ccco1,16µM*,-10%,-5%,-5%,?,i
c1ccc2c(c1)nnn2Cc1nnc2sc(-c3ccc4c(c3)OCCO4)nn12,13µM*,-5%,-1%,-1%,12%,i
COc1ncc2nc(-c3cccs3)c(=O)n(C)c2n1,-8%,-14%,-3%,-1%,-3%,i
CC(=O)OC[C@H]1O[C@@H](O/N=C(\C)CCN2CCc3nc(-c4ccccc4)c(-c4ccccc4)cc3C2)[C@H](OC(C)=O)[C@@H](OC(C)=O)[C@H]1OC(C)=O,5%[11.4 µM],8%[11.5 µM],2%[15.4 µM],0%[15.4 µM],/,/
O=S(=O)(NC1CCc2ccccc21)c1ccc(S(=O)(=O)N2CCCC2)cc1 (centres undefined),2%,?,0%,0%,2%,i
O=C(Nc1ccccc1)C1=C(O)CC(c2ccco2)CC1=Nc1ccccc1 (centres undefined),3.2µM*,27%,3%,-3%,-12%,i
CCNc1ncc2nc(-c3cccs3)c(=O)n(CCC#N)c2n1,-26%,5µM*,-23%,-1%,7%,i
SMILES,ALOX15 inhib,ERK AVP block,BRCT inh green,BRCT PPI red,Pol III holo inh,YjeE inh
CCOC(=O)CCN1C(=O)[C@H]2[C@H]3[C@H](O)[C@H](O)C/C(=N/OCc4ccccc4)[C@@H]3CC[C@@H]2C1=O,1%[11.4 µM],9%[11.5 µM],-2%[15.4 µM],-1%[15.4 µM],/,/
CCOCCCNc1ncnc2c1[nH]c1ccccc12,11%,40µM*,1%,-1%,-4%,i
CSc1ncnc2c1ncn2CC(=O)[C@H]1CC[C@H]2[C@H]3CCC4=CC(=O)CC[C@@]4(C)[C@@H]3CC[C@@]12C,-17%[11.4 µM],4µM*,-1%[15.4 µM],0%[15.4 µM],5%[11.4 µM],i
CC(C)OC(=O)c1cn(-c2ccccc2)nc1-c1ccco1,20µM*,-16%,3%,-1%,-13%,i
O=C(CSCc1nc2ccccc2[nH]1)N1CCN(c2cccc(Cl)c2)CC1,9%,25µM*,-1%,0%,-2%,i
c1ccc(CNc2ncnc3ccccc23)cc1,-36%,25µM*,8%,0%,?,i
COc1cc(OC)c(C2CC(=O)N3CN(c4ccccc4)CSC3=C2C#N)cc1OC (centres undefined),?,-1%,-1%,-1%,-2%,i
CCOC(=O)N1CCN(C(=O)c2cccc(-n3c(=S)[nH]c4cc(Cl)ccc4c3=O)c2)CC1,-10%,-22%,-2%,0%,-7%,i
COc1ccccc1CNc1nc(-c2ccoc2)nc2ccccc12,?,?,1%,2%,-4%,i
Cc1noc(C)c1C(=O)N1CCC2(CC1)CCN(C(c1ccccc1)c1ccccc1)CC2,-27%,0%,-3%,0%,0%,i
CC(=O)OCC1OC(c2cc(C)cc(C)c2)C=CC1OC(C)=O (centres undefined),16%[11.4 µM],12%[11.5 µM],-1%[15.4 µM],0%[15.4 µM],/,/
OC(CNc1nc2ccccc2s1)c1ccccc1 (centres undefined),-11%,25µM*,-1%,-2%,1%,i
COc1ccc(NC(=O)Nc2cccs2)cc1OC,20µM*,?,2%,-2%,-3%,i
O=C(O)[C@@H](c1ccccc1)N1Cc2ccccc2C1=O,7.9µM*,/,-2%,-4%,-4%,i
COc1ccccc1CNc1ncnc2c1nnn2Cc1ccccc1,-9%,-10%,1%,0%,-2%,i
CC(C)=CCC[C@](C)(O)C1CC=C(C)CC1 (some centres undefined),13µM*,40%,1%[3.08 µM],1%,/,/
COc1ccc(-n2c(Cc3cccn3C)nnc2SCC(=O)N2CCCc3ccccc32)cc1,13µM*,11%,4%,0%,-1%,i
COc1ccccc1-c1cncnc1NCc1cccs1,8%,-33%,1%,-1%,9%,i
Oc1cccc(Nc2nc(NCC3CCCO3)c3ccccc3n2)c1 (centres undefined),?,16µM*,0%,0%,-10%,i
CC(CCc1ccccc1)NC(=O)c1cc2sccc2n1C (centres undefined),?,/,-1%,2%,/,/
CC(C)C(=O)N(c1ccc2oc(=O)sc2c1)S(=O)(=O)c1cccs1,20µM*,-15%,-1%,0%,-6%,i

# Bioassay records (PubChem)
